Test [1] relates to Sodium/Iodide Symporter (NIS), SLC5A5 (gene 6528). Briefly: CPHEA_Stoker_NIS_Inhibition_RAIU: CPHEA's Radioactive Iodide Uptake (RAIU) Assay for Sodium/Iodide Symporter (NIS) Inhibition, Stoker and Laws Labs (AID 2283841). The method, boiled down: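 HEK293T cells stably expressing human NIS (hNIS-HEK293T-EPA) were exposed to test chemicals at 0.001–100uM (0.5% final DMSO) with 125I at a final 329pM in HBSS/10mM HEPES pH 7.4. After 2 hours at room temperature and ice-cold washes, intracellular 125I was counted as CPM and normalized to DMSO wells.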

In test [2] the target is human Thyroid hormone Receptor alpha (TRa), THRA (gene 7067) (UniProt P10827). Briefly: ATG_hTRa_XSP2: Attagene TRANS-FACTORIAL Multi-Species (XSP2) HepG2 Assay for human Thyroid hormone Receptor alpha (TRa) (AID 2283838). The method, boiled down: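 HepG2 cells were transiently transfected with GAL4-UAS reporter units for chimeric human TRa-Gal4 and dosed for 24 hours, with 3 nM 6-alpha-fluorotestosterone and 1.5 nM norgestrel present. Reporter mRNA was quantified by RT-PCR, FAM labelling and capillary electrophoresis, with gain of signal fitted versus DMSO.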

Test [3] has as its target frog Thyroid hormone Receptor alpha (TRa), thra-a (gene 397942) (UniProt P15204). Briefly: ATG_frTRa_XSP2: Attagene TRANS-FACTORIAL Multi-Species (XSP2) HepG2 Assay for frog Thyroid hormone Receptor alpha (TRa) (AID 2283839).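 For AC50: AC50 reflects induction of frog TRa-driven reporter mRNA above DMSO baseline.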 An outline of the steps: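 Frog thyroid receptor alpha was tested as an exogenous NR-Gal4 fusion in transiently transfected HepG2 cells. After 24 h chemical treatment, reporter mRNA induction was quantified by RT-PCR and capillary electrophoresis, with gain-of-signal analysed relative to DMSO.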

For test [4], the target named is human Thyroid hormone Receptor beta (TRb), THRB (gene 7068) (UniProt P10828). Briefly: ATG_hTRb_XSP2: Attagene TRANS-FACTORIAL Multi-Species (XSP2) HepG2 Assay for human Thyroid hormone Receptor beta (TRb) (AID 2283840).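 Note: actives raise reporter mRNA so potency reflects agonist-like gain of signal.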 An outline of the steps:
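In this cell-based multiplex, HepG2 liver cells carrying transfected GAL4-UAS reporter constructs are exposed to chemical for 24 hours, then reporter transcripts are measured by RT-PCR with capillary electrophoresis, scored as gain of signal against DMSO.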

Test [5] can be described thus: ATG_XTT_Cytotoxicity_XSP2: Cytotoxicity Assessment in the Attagene TRANS-FACTORIAL Multi-Species (XSP2) HepG2 Assay (AID 2283837). The method, boiled down:
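HepG2 cells, transiently transfected with multiple reporter constructs, exposed to chemical for 24 h. Cell number assessed with XTT fluorescence read-out; loss of signal fitted relative to DMSO.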

Test [6] can be described thus: CEETOX_H295R_OHPREG_noMTC: CeeTox H295R High-throughput Steroidogenesis Assay for OH-Pregnenolone (OHPREG), maximum tolerated concentration (MTC) filtered results only (AID 2283912; active = hit-call score of the fitted dose curve at least 0.9, where 1 is the maximum; inactive = score below 0.9). The note with it: actives raise or lower the signal. On the procedure:
(§1) CEETOX_H295R is a cell-based, multiplexed-readout assay that uses H295R, a human adrenal gland cell line, with measurements taken at 48 hours after chemical dosing in a 96-well plate.CEETOX_H295R_OHPREG_noMTC is one of 12 assay component(s) measured or calculated from the CEETOX_H295R assay (11 hormones and 1 viability assay). It is designed to make measurements of hormone induction, a form of inducible reporter, as detected with absorbance signals by HPLC-MS-MS technology. The concentrations for these components have not been pre-filtered for the maximum tolerated concentration (MTC) based on the MTT assay (_noMTC).Data from the assay component CEETOX_H295R_OHPREG_noMTC was analyzed into 1 assay endpoint. This assay endpoint, CEETOX_H295R_OHPREG_noMTC, was analyzed with bidirectional fitting relative to DMSO as the negative control and baseline of activity. […]
(§2) Cell culture and media preparation procedures were conducted in accordance with OECD Test No. 456 guidelines, with minor modifications. […] For steroid quantification, media samples were shipped to OpAns, LLC (Durham, NC) on dry ice, and samples were thawed to room temperature prior to liquid-liquid extraction. […] Steroid hormones were separated by HPLC, eluted using a reverse phase C18 gradient with electrospray positive ionization, followed by quantification by tandem mass spectrometry (MS/MS). […]

Test [7] in a line: CEETOX_H295R_OHPROG_noMTC: CeeTox H295R High-throughput Steroidogenesis Assay for OH-Progesterone (OHPROG), maximum tolerated concentration (MTC) filtered results only (AID 2283914; active = hit-call score of the fitted dose curve at least 0.9, where 1 is the maximum; inactive = score below 0.9). The following applies: actives raise or lower the signal. An outline of the steps:
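H295R cells prestimulated 48 h with 10 uM forskolin, then exposed 48 h to chemical (0.1% DMSO final). 17alpha-hydroxyprogesterone in medium quantified by HPLC-MS/MS after MTBE extraction; bidirectional fitting versus DMSO, concentrations not MTC-filtered.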

A short description of test [8]: CEETOX_H295R_ANDR_noMTC: CeeTox H295R High-throughput Steroidogenesis Assay for Androstenedione (ANDR), maximum tolerated concentration (MTC) filtered results only (AID 2283915; active = hit-call score of the fitted dose curve at least 0.9, where 1 is the maximum; inactive = score below 0.9). The following applies: actives raise or lower the signal. The method, boiled down:
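H295R cells, passage 10 or below, prestimulated 48 h with 10 uM forskolin, then exposed 48 h to chemical in 0.1% DMSO. Medium androstenedione extracted with MTBE, quantified by HPLC-MS/MS; concentrations not MTC-filtered; bidirectional fit versus DMSO.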

Test [9] can be described thus: CEETOX_H295R_ESTRADIOL_noMTC: CeeTox H295R High-throughput Steroidogenesis Assay for Estradiol, maximum tolerated concentration (MTC) filtered results only (AID 2283919; active = hit-call score of the fitted dose curve at least 0.9, where 1 is the maximum; inactive = score below 0.9). The note with it: actives raise or lower the signal. The method, boiled down: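 H295R human adrenal cells pre-stimulated 48 h with 10 uM forskolin, then exposed 48 h to chemical (0.1% DMSO final). Estradiol in medium measured by HPLC-MS/MS after MTBE extraction and dansyl derivatization; bidirectional fit versus DMSO, concentrations not MTT-filtered.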

The nature of test [10]: CEETOX_H295R_PROG_noMTC: CeeTox H295R High-throughput Steroidogenesis Assay for Progesterone (PROG), maximum tolerated concentration (MTC) filtered results only (AID 2283920; active = hit-call score of the fitted dose curve at least 0.9, where 1 is the maximum; inactive = score below 0.9). The note with it: actives raise or lower the signal. On the procedure:
as §1, with “plate.CEETOX_H295R_PROG_noMTC” for “plate.CEETOX_H295R_OHPREG_noMTC”, “CEETOX_H295R_PROG_noMTC” for “CEETOX_H295R_OHPREG_noMTC”, “CEETOX_H295R_PROG_noMTC,” for “CEETOX_H295R_OHPREG_noMTC,”
as §2

Where “and” joins values, the source holds several entries; their conditions need not be identical. Equal entries are not always repeated. Records with an inconclusive call do not appear. Some structures have more than one record in an assay (separate samples or runs), and their calls can disagree. Calls of active or inactive are those of the source. Rule for the calls, unless noted: active = hit-call score of the fitted dose curve at least 0.9, where 1 is the maximum; inconclusive = response in the unintended direction; inactive = score below 0.9.

Chain of human Thyroid hormone Receptor alpha (TRa), THRA (gene 7067) (P10827 whole entry, looked up, the tested form may be a part): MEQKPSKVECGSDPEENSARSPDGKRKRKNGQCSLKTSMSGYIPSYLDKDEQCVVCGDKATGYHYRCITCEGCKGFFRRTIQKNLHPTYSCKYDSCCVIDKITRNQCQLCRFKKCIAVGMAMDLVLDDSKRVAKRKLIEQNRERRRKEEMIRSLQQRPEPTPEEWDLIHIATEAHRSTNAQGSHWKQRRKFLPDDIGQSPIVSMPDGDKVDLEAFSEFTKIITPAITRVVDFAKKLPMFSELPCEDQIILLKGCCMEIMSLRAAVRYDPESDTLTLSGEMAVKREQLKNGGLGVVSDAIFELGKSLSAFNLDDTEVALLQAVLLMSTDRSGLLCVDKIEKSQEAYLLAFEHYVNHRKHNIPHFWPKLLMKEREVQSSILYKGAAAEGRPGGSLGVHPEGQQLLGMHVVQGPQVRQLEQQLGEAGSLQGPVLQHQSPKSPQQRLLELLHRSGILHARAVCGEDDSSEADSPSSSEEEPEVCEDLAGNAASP
Chain of human Thyroid hormone Receptor beta (TRb), THRB (gene 7068) (P10828 whole entry, looked up, the tested form may be a part): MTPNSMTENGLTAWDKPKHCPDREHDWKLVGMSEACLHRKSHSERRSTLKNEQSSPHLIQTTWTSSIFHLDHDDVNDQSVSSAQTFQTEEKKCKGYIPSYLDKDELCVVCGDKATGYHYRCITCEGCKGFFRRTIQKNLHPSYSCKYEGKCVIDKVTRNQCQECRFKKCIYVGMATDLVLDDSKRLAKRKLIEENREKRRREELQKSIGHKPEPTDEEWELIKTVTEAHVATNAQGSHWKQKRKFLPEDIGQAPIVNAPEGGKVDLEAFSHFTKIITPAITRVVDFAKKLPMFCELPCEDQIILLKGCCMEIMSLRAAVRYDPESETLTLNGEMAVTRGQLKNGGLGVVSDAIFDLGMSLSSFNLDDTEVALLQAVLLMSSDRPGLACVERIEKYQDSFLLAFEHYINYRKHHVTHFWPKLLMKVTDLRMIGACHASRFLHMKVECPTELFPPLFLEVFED
Chain of frog Thyroid hormone Receptor alpha (TRa), thra-a (gene 397942) (P15204 whole entry, looked up, the tested form may be a part): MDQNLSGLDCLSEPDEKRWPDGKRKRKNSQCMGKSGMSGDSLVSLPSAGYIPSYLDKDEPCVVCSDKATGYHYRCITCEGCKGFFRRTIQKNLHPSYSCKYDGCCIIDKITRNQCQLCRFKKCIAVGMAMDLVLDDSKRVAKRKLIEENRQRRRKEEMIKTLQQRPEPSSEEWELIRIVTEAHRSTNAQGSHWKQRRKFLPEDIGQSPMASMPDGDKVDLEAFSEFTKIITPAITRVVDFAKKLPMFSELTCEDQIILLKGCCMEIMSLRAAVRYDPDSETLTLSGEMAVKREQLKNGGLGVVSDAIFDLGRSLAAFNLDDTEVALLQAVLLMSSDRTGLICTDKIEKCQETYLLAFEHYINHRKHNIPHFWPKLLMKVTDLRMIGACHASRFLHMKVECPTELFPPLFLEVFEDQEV

As for `C=CCOC(=O)C(C)(C)OC(=O)c1cc(-n2c(=O)cc(C(F)(F)F)n(C)c2=O)ccc1Cl`, the result in test [1] was inactive.

In the case of `CCOc1nc(F)cc2nc(S(=O)(=O)Nc3c(Cl)cccc3Cl)nn12`, in [1], the outcome was inactive.

In the case of `CCOP(=S)(OCC)Oc1nc(Cl)n(C(C)C)n1`, the outcome in [1] was inactive.

As for `CC1(C)C(C(=O)OC(C#N)c2cccc(Oc3ccccc3)c2)C1(C)C` (centres undefined), the result in test [1] was inactive.

As to `CO/N=C(/C1=NOCCO1)c1ccccc1Oc1ncnc(Oc2ccccc2Cl)c1F`, the AC50 in test [1] was 9.92 µM (active).

As to `C=C(C)CN(CC)c1c([N+](=O)[O-])cc(C(F)(F)F)cc1[N+](=O)[O-]`, the compound was called inactive in [2], in test [3] and in test [4]. Moreover, in test [1], the concentration at half-maximal activity (AC50) is 5.45 µM (active).

On to `CCN(CC)c1nc(C)cc(OP(=S)(OC)OC)n1`, for which, in [1], the result was inactive.

As to `CC(C)=CC1C(C(=O)OCc2coc(Cc3ccccc3)c2)C1(C)C` (centres undefined), in [1], the outcome was inactive.

For `CC(C)Oc1cccc(NC(=O)c2ccccc2C(F)(F)F)c1`, the result in test [1] was inactive.

Regarding `CC1(C)CCC(=Cc2ccc(Cl)cc2)C1(O)Cn1cncn1` (centres undefined), the result in test [2], in [3] and in test [4] was inactive.

For the compound `CCN(CC)C(=O)C(C)Oc1cccc2ccccc12` (centres undefined), the compound was called inactive in test [2], in test [3], in test [4] and in test [1].

With `COP(=S)(OC)Oc1ccc([N+](=O)[O-])c(C)c1`, the compound was classed as inactive in test [2], in test [3], in [4] and in test [1].

`COP(=S)(OC)SCn1nnc2ccccc2c1=O`: the call in [5], in test [2], in [3], in test [4] and in [1] was inactive.

In the case of `Cc1c(COC(=O)[C@@H]2[C@H](/C=C(\Cl)C(F)(F)F)C2(C)C)cccc1-c1ccccc1`, the outcome in test [2] and in test [3] was inactive.

On to `Clc1cccc(C(Cl)(Cl)Cl)n1`, for which the outcome in test [1] was inactive.

With `CC1(C)CON(Cc2ccccc2Cl)C1=O`, in test [1], the outcome was inactive.

For the compound `CCNP(=S)(OC)O/C(C)=C/C(=O)OC(C)C` (centres undefined), the outcome in test [1] was inactive.

`Cc1ccc(N=CN(C)C=Nc2ccc(C)cc2C)c(C)c1`: the outcome in test [1] was inactive.

Turning to `CCCCOCN(C(=O)CCl)c1c(CC)cccc1CC`, the result in [1] was inactive.

As to `CSC(=O)c1c(C(F)F)nc(C(F)(F)F)c(C(=O)SC)c1CC(C)C`, the compound was called inactive in test [4] and in [1].

Turning to `CCOP(=O)(OCC)Oc1nc(Cl)c(Cl)cc1Cl`, the result in [1] was inactive.

Turning to `COC(=O)c1c(C(F)F)nc(C(F)(F)F)c(C2=NCCS2)c1CC(C)C`, the outcome in test [1], in [6], in [8] and in test [9] was inactive. Further, the AC50 in test [7] is 7.98 µM (active); in test [10], 13.8 µM (active).

Take `CCCCC(O)(Cn1cncn1)c1ccc(Cl)cc1Cl` (centres undefined): the outcome in [1] was inactive.

As to `CC1(C)C(C=C(Cl)Cl)C1C(=O)OC(C#N)c1cccc(Oc2ccccc2)c1` (centres undefined), the result in [2], in test [3], in [4] and in test [1] was inactive.

On to `N#Cc1c[nH]cc1-c1cccc2c1OC(F)(F)O2`, for which the AC50 is 100 µM (active) in test [2]; 100 µM (active) and 60.7 µM (active) in test [3]. Further, the result in [2], in test [4] and in test [1] was inactive.

Consider `OC(c1ccc(Cl)cc1)(c1ccc(Cl)cc1)C(Cl)(Cl)Cl`, for which the AC50 in test [1] is 30.2 µM (active).

As to `CC(C)N1C(=O)N(c2ccccc2)CSC1=NC(C)(C)C`, the AC50 in test [1] is 27.8 µM (active).

As for `O=C1C2CC=CCC2C(=O)N1SC(Cl)(Cl)Cl` (centres undefined), the AC50 in test [1] is 36 µM (active).

Turning to `CCOC(=O)C(C)OC(=O)c1cc(Oc2ccc(C(F)(F)F)cc2Cl)ccc1[N+](=O)[O-]` (centres undefined), the result in test [1] was inactive.

Take `COc1ccc(-c2ccccc2)cc1NNC(=O)OC(C)C`: the AC50 in test [1] was 50 µM (active).

As to `CC(C)NC(=O)N1CC(=O)N(c2cc(Cl)cc(Cl)c2)C1=O`, the call in [2] and in [3] was inactive.

`O=C(Nc1ccccc1-c1ccc(Cl)cc1)c1cccnc1Cl`: the outcome in [1] was inactive.

`CCOc1cc(C(C)(C)C)ccc1C1COC(c2c(F)cccc2F)=N1` (centres undefined): in test [1], the concentration at half-maximal activity (AC50) was 1.21 µM (active).

As to `Nc1c(Cl)c(Cl)nc(C(=O)O)c1Cl`, the outcome in test [1] was inactive.

The term AC50 denotes the midpoint of the concentration-response curve, whichever way the signal moves.
